Screens (PubChem)
An excerpt weighted towards active compounds, which were near 3.1% of everything screened.
Autofluor counter = flagged as autofluorescent in microsphere protease counterscreen; compound autofluorescence counterscreen, microsphere flow cytometry; stronger effect = higher value; fluorescence intensity (concentration not given with the values); hit rate 3.1% among 360,000; AID 624483; in the data active = fluorescence intensity above about 16000; inconclusive = no clear call, values can overlap the other calls
PriA SSB inh = blocks PriA binding to SSB C-terminal tail; inhibition, % at 33 µM; hit rate 0.6% among 430,000; AlphaScreen SSBct-PriA binding, biotinylated peptide; in the data active = inhibition mostly above about 37%, no sharp cut-off; inactive = mostly below about 20%;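 note: plate controls were negative control peptide for no effect and reference peptide for full effect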
BoNT-A LC inh2 = inhibitors of Botulinum neurotoxin A light chain protease. hit rate 0.17% among 360,000. AID 588499. multiplex microsphere protease substrate cleavage, flow cytometry. inhibition, % at 10 µM; note: plate controls were buffer without enzyme for full effect and enzyme alone for no effect
Anthrax LF inh2 = inhibitors of Bacillus anthracis lethal factor protease. multiplex microsphere protease cleavage assay, LF. inhibition, % at 10 µM. hit rate 0.12% among 360,000; note: plate controls were buffer without enzyme for full effect and enzyme alone for no effect
BoNT-F LC inh = BoNT F light chain protease inhibition; hit rate 0.22% among 360,000; inhibition, % at 10 µM; Multiplex microsphere protease cleavage assay, flow cytometry; AID 588497; in the data active = inhibition above about 35%, passing the limit was not always enough; inconclusive = no clear call, values can overlap the other calls; note: plate controls were buffer without enzyme for full effect and enzyme alone for no effect
Starred values were filed as active, the others as inactive; ? = inconclusive; . = no result shown. Cut-off read from the data, not from the text of the source, unless noted: active = inhibition above about 30%; inconclusive = no clear call, values can overlap the other calls; inactive = below that.

SMILES | Autofluor counter | PriA SSB inh | BoNT-A LC inh2 | Anthrax LF inh2 | BoNT-F LC inh
CS(=O)(=O)Nc1cnc(N2CCN(c3ccccn3)CC2)nc1 | . | -4.0 | . | . | .
CO[C@@]1(CNC(=O)c2cccc(N(C)C)c2)CCSC1 | . | -8.0 | . | . | .
Cc1ccc(C)c(NC(=O)CSc2nnc([C@@H](N)Cc3ccccc3)o2)c1 | 24097* | 8.2 | -3.4 | -3.9 | -4.8
COCCNC(=O)c1ccc2c(=O)n(Cc3ccco3)c(SCC(=O)NC3CCCC3)nc2c1 | 21828* | -13.0 | 0.8 | -9.1 | 3.7
CCOC(=O)Nc1ccc(Oc2ccccc2)cc1 | 24151* | -34.9 | -3.4 | -2.3 | -4.4
O=C(NCCCN1CCCC1)c1ccc(CS(=O)(=O)c2ccc(Br)cc2)o1 | 6417 | 5.1 | -0.6 | -10.7 | -6.9
CC1(C)CC(=O)C(C=NCCCN2CCCC2=O)=C(O)C1 | 5192 | 5.1 | 0.1 | 0.3 | -1.9
COc1ccc(C2=NOC(C(=O)NCc3ccco3)C2)cc1 (stereo not drawn) | 20757* | 1.8 | 7.9 | -14.0 | 8.8
CCOc1ccc(-c2ccc(=O)[nH]n2)cc1 | . | -10.0 | . | . | .
COc1ccc(C2NC(=O)C(C)S2)cc1 (stereo not drawn) | 24997* | 6.1 | -4.6 | -3.5 | -8.8
c1ccc(Nc2ccc(Nc3ccccc3)cc2)cc1 | 5610 | 28.5 | -1.5 | -5.0 | -19.4
COc1ccccc1NS(=O)(=O)c1ccc(NC(C)=O)cc1 | 18703* | -8.9 | 1.4 | -5.1 | -0.2
COc1ccc(NC(=O)C(C)NS(=O)(=O)c2ccc(NC(C)=O)cc2)cc1Cl (stereo not drawn) | 23479* | -6.1 | -0.4 | -2.8 | -4.5
CSc1ccc2c(c1)N(CCC1CCCCN1C)c1ccccc1S2 (stereo not drawn) | 6397 | 40.1* | -0.9 | -2.5 | -15.4
CCOC(=O)CNC(=O)COc1ccc(Cl)cc1Br | 23269* | -13.6 | -0.1 | -1.6 | -4.4
CCCCNC(=O)c1ccc(CS(=O)(=O)Cc2ccccc2F)o1 | 4914 | -3.7 | -1.5 | -6.4 | 1.3
CC(C)OC(=O)CSc1nnc(-c2ccc(Cl)cc2Cl)n1N | 22841* | 4.8 | 0.9 | -1.1 | 1.8
O=C(OCCNC(=O)c1ccc2ccccc2n1)c1ccc(F)cc1 | 16884* | -27.7 | ? | 0.8 | -4.6
CCCSc1ccc([C@@H]2[C@H]3C(=O)N(CC)C(=O)[C@H]3[C@]3(C(=O)OC)CCCCN23)cc1 | 22612* | 0.4 | -6.8 | 1.3 | 21.6
C=CCn1c(Cl)c(/C=N\NC(=O)Cc2ccccc2)sc1=O | . | 10.0 | . | . | .
COC(=O)c1cccc(S(=O)(=O)N(Cc2ccco2)Cc2cc3ccc(OC)cc3[nH]c2=O)c1 | 24753* | 1.6 | -4.4 | -1.0 | -4.4
Cn1cccc(C(=O)N2CCC(c3nnc(-c4ccco4)o3)CC2)c1=O | . | -20.0 | . | . | .
Cc1cn2c(N)c(C=C3C=C(Cl)C(=O)C(Cl)=C3)c(=O)nc2s1 | 26112* | -15.8 | 22.8 | 32.2* | 140.8*
COCCn1c(SCC(=O)NC2CCCCC2)nnc1-c1ccco1 | 6383 | -9.3 | -2.1 | 2.2 | 2.0
Cc1ccc(CCC(=O)Nc2ccc(NC(=O)CCc3ccc(C)o3)cc2)o1 | . | -6.0 | . | . | .
SMILES | Autofluor counter | PriA SSB inh | BoNT-A LC inh2 | Anthrax LF inh2 | BoNT-F LC inh
Cc1cc(NCCCN2CCOCC2)n2ncc(-c3ccc(Cl)cc3)c2n1 | 23672* | -14.8 | ? | -1.2 | -4.1
Cc1nc(CC(=O)c2ccc(O)c(C)c2O)cs1 | 4288 | -0.3 | 1.0 | -6.1 | 0.6
N#Cc1nccnc1O[C@H]1CCCN(S(=O)(=O)CCC(F)(F)F)C1 | . | -14.0 | . | . | .
C/C(=N\NC(=O)C1COc2ccccc2O1)c1ccccn1 (stereo not drawn) | 1993 | . | -2.1 | -1.1 | -9.1
CN(C)S(=O)(=O)c1cccc(NC(=S)NN=CC2CC=CCC2)c1 (stereo not drawn) | . | -9.7 | . | . | .
Cc1ccc(NC(=O)CCCS(=O)(=O)c2ccc(F)cc2)c(C(=O)c2ccccc2)c1 | . | 11.0 | . | . | .
COc1ccc(/C(N)=N/OC(=O)/C=C/c2ccccc2)cc1 | 2098 | . | 5.9 | 1.9 | 61.7*
O=C(/C=C/c1ccccc1Cl)Nc1ncc(Cc2ccc(Cl)c(Cl)c2)s1 | . | 12.0 | . | . | .
CCC(C)NC(=O)C1CC(c2ccc(OC)cc2)=NO1 (stereo not drawn) | 20670* | -9.0 | 6.0 | -7.9 | 6.6
CC1(CCC#N)N=C(SCCC#N)N(c2ccccc2)C1=O (stereo not drawn) | 23294* | -5.4 | ? | -0.6 | -2.4
O=C(Nc1ccc(Cl)cc1)c1ccc(-n2cncn2)c([N+](=O)[O-])c1 | 24392* | 9.8 | -5.1 | -1.5 | -9.2
O=C(NCc1cccc(C(F)(F)F)c1)C1CCCN(c2ncccn2)C1 (stereo not drawn) | 22625* | -0.4 | ? | -5.2 | -0.1
COC(=O)c1sc2ccccc2c1S(=O)(=O)N(C)CC(=O)Nc1ccc(F)c(F)c1 | . | 3.0 | . | . | .
COC(=O)c1ccc(CS(=O)(=O)c2ccc(C)cc2)cc1 | 21233* | -10.8 | ? | -3.5 | 5.2
CCOc1ccc(-c2cc(CCCC(=O)NCCc3ccccc3)no2)cc1 | 3902 | -13.1 | 0.2 | -0.6 | 1.8
CCC(=O)Nc1ccccc1C(=O)OCC(=O)c1ccc2ccccc2c1 | 23453* | -38.3 | -0.6 | -4.1 | -0.7
